Test results as given in PubChem BioAssay AID651821 (The Scripps Research Institute Molecular Screening Center, 2012).
Hit rate of the full screen: of about 370,000 compounds, about 4,700 (1.3%) were called active.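 Rule for the calls: active = inhibition above the plate cutoff, the mean of all test compounds on that plate plus 3 SD (cut at about 35% in these data); inactive = the rest.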 For the sample, actives were picked, then their nearest neighbours and some compounds at random.

Assay: small molecules binding CAG repeat RNA – biochemical, fluorescence, primary screen (AID 651821);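 note: 0% = DMSO alone and 100% = 100 µM mitoxantrone as full dye displacement; higher means more dye released from RNA so lower well fluorescence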
Conditions: r(CAG) RNA repeat, TO-PRO-1 dye displacement fluorescence; at 3 µM; active compounds read high

Row | SMILES | inhibition
1 | Cc1ccc(CNC(=O)C2CCN(S(=O)(=O)c3ccc4nc5c(c(C(=O)O)c4c3)CC(C)CC5)CC2)cc1 (configuration not stated) | 51.8% (active)
2 | Cc1cccc(C(=O)NC(=S)N2CCN(c3ccc([N+](=O)[O-])cc3)CC2)c1 | 1.75% (inactive)
3 | O=C(CSc1nnc(-c2ccccc2)n1Cc1ccco1)Nc1ccccc1-c1ccccc1 | 5.56% (inactive)
4 | COC(=O)C1CN(CC(C)C)CCS(=O)(=O)N1Cc1ccc(F)cc1 (configuration not stated) | -0.73% (inactive)
5 | COc1cccc(N(C)C(=O)[C@@H](C)[C@@H](O)c2ccc3ccccc3c2)c1 | -1.62% (inactive)
6 | Cc1ccc(C(=O)C2CCN(CC(=O)NCCC(C)C)CC2)cc1 | -4.12% (inactive)
7 | CCc1c(C)sc(NC(=O)c2cccs2)c1C(N)=O | 5.17% (inactive)
8 | O=C(CSc1nnc(-c2ccncc2)n1-c1ccc(Cl)cc1)Nc1ccc(C(=O)O)cc1 | 3.19% (inactive)
9 | CCc1cc(-c2nnc(SCC(=O)NC3CC3)n2C)cs1 | -0.55% (inactive)
10 | COc1cccc(NC(=O)c2ccccc2N(Cc2ccccc2)S(C)(=O)=O)c1 | 4.73% (inactive)
11 | COC(=O)[C@]12C[C@H](CC(=O)N3CCN(C(=O)C4CC4)CC3)C(=O)N(Cc3ccc4c(c3)OCO4)C1=C[C@H](C(C)(C)C)O[C@@H]2C | 1.7% (inactive)
12 | COc1ccc2c(c1)N(C)/C(=C1/SC(=S)N(NC(C)=O)C1=O)S2 | 5.15% (inactive)
13 | COC(=O)Cc1nnn2c1[C@H](C)[C@H](c1ccccc1[N+](=O)[O-])OCC2 | 2.71% (inactive)
14 | O=C(Nc1ccc2ccccc2c1)Nc1ccc2snnc2c1 | 47.6% (active)
15 | CCC(C)C(N=C1NS(=O)(=O)c2ccccc21)C(=O)N1CCC(C)CC1 (configuration not stated) | -5.03% (inactive)
16 | CO[C@@H]1[C@@H](OC(N)=O)[C@@H](O)C(Oc2ccc3c(O)c(NC(=O)c4ccc(O)c(CC=C(C)C)c4)c(=O)oc3c2C)OC1(C)C (some centres not stated) | 49.8% (active)
17 | Cc1ccc(N(CCC(=O)O)S(=O)(=O)c2cccc(C(F)(F)F)c2)cc1 | 5.06% (inactive)
18 | Cc1ccc(NC(=S)NNC(=O)CSc2nnc(SCc3ccccc3Cl)s2)cc1 | 47.2% (active)
19 | CC(=O)Nc1ccc(S(=O)(=O)Nc2nc(-c3ccc(C(C)(C)C)cc3)cs2)cc1 | 66.5% (active)
20 | CCOCCCNC(=O)C(NC(=O)Cc1c[nH]c2ccccc12)c1ccc(OC)cc1 (configuration not stated) | -4.93% (inactive)
21 | COC(=O)CCCC1=CC2=C(c3ccccc3)C(=O)C(C)(OC(=O)C3CCCC3)C(=O)C2=CN1c1ccc(OC)cc1 (configuration not stated) | 6.99% (inactive)
22 | C=CCN(C(=O)[C@@H](CCCC)[C@@H](O)c1ccc(Cl)cc1)c1ccccc1 | -0.19% (inactive)
23 | NC(c1csc(NC(=O)Nc2cccc(C(F)(F)F)c2)n1)C1CCCCC1 (configuration not stated) | 35.2% (active)
24 | COc1ccc(Cc2nnc(SCC(=O)Nc3ccc(C)c(Cl)c3)[nH]c2=O)cc1 | 70.4% (active)
25 | CC(C)(C)CC(=O)Nc1nc(C(N)Cc2ccc(C(F)(F)F)cc2)cs1 (configuration not stated) | 1.66% (inactive)
26 | COC(=O)C(C(=O)OC)c1ccccc1NS(=O)(=O)c1cccc2ccccc12 | 6.69% (inactive)

Row | SMILES | inhibition
27 | CSc1nc(-c2ccccc2)nc(C(Cl)Cl)n1 | -0.59% (inactive)
28 | COc1ccc(-n2c(COc3ccc(C)cc3)nnc2SCC(=O)Nc2ccc(Oc3ccccc3)cc2)cc1 | 5.38% (inactive)
29 | Cc1ccccc1Nc1nc(N)nc(COC(=O)CCC(=O)c2ccc(F)cc2)n1 | 0.17% (inactive)
30 | COc1ccc(CCNC(=O)COC(=O)c2cc(=O)c3ccccc3o2)cc1 | 0.17% (inactive)
31 | COC(=O)C[C@H]1CC[C@H]2[C@H](COc3ccc(NC(=O)C4CC4)cc3C(=O)N2C)O1 | -1.01% (inactive)
32 | CC[C@@H](CCC(=O)N(c1ccccc1)c1ccccc1)C1CC1 | 1.63% (inactive)
33 | CN1CCc2ccccc2C1Cc1ccccc1NC(=O)c1sc2ccccc2c1Cl (configuration not stated) | -0.7% (inactive)
34 | CCc1nnc(NC(=O)CSc2nnnn2-c2cccc(C(C)=O)c2)s1 | -0.71% (inactive)
35 | CCCC1=Nc2cc(C(=O)NCc3ccco3)ccc2Sc2ccccc21 | 2.23% (inactive)
36 | O=[N+]([O-])c1cc(S(=O)(=O)Nc2cccc(Cl)c2)ccc1N=Nc1c(O)[nH]c2ccccc12 | 8.1% (inactive)
37 | CCCCN1C(=O)C(=O)N(CC(=O)Nc2cccc(C(C)=O)c2)C1=O | 4.35% (inactive)
38 | C=CCn1c(=S)[nH]c2scc(-c3ccco3)c2c1=O | 51.7% (active)
39 | COC(=O)[C@H](C(C)C)N1CCc2nnn(Cc3ccc(C)cc3)c2-c2ccccc2S1(=O)=O | -0.02% (inactive)
40 | CCOC(=O)[C@H]1Nc2ccc(Cl)cc2[C@@H]2[C@H]1C1CC(c3ccccc31)N2C(=O)OCc1ccccc1 (some centres not stated) | 8.62% (inactive)
41 | COC(=O)[C@]12C[C@H](CC(=O)N3CCOCC3)C(=O)N(Cc3ccc(Cl)cc3Cl)C1=C[C@H](COCc1ccccc1)O[C@@H]2C | 4.28% (inactive)
42 | COc1ccc(Cl)cc1-n1c(=S)sc2c(=O)n(-c3ccc(F)cc3)c(SCC(=O)O)nc21 | 40.9% (active)
43 | COc1ccc(NC(=O)CSCc2ccc([N+](=O)[O-])cc2)cc1OC | -1.63% (inactive)
44 | C[C@H](C(=O)N(C)c1ccccc1)[C@@H](O)c1ccc(Cl)cc1 | -1.76% (inactive)
45 | COc1ccc(F)cc1S(=O)(=O)NCC(c1ccc2c(c1)OCO2)N1CCN(C)CC1 (configuration not stated) | -3.68% (inactive)
46 | Cc1cccc(CS(=O)(=O)c2ncc(Cl)c(C(=O)Nc3ccc(F)cc3)n2)c1 | 2.26% (inactive)
47 | CCOC(=O)c1cc2cc(-c3c(C(=O)OCC)oc4cc(O)cc(O)c4c3=O)ccc2o1 | 42.5% (active)
48 | O=C(COc1ccc2c(C(F)(F)F)cc(=O)oc2c1)Nc1ccc2c(c1)OCCO2 | 4.46% (inactive)
49 | COc1ccccc1C(=O)CSc1nnc(-c2ccccn2)n1-c1ccccc1 | 5.14% (inactive)
50 | CCN1N=C(c2ccccc2)CCC1=O | -0.41% (inactive)
51 | COC(=O)c1ccc(NC(=O)CSc2nc(N)c(NC(=O)c3ccc(Br)o3)c(=O)[nH]2)cc1 | 8.43% (inactive)
52 | CN1C(=O)C2CC(O)C(SC3CC4C(=O)N(C)C(=O)C4CC3O)CC2C1=O (configuration not stated) | 1.65% (inactive)
